One assay has as its target MOBKL1B. Description: pooled miR-30 sensor sort-seq; sequence = guide strand. As to conditions: shRNA.
For the sequence AAGAGTTTCATCATCAAGCTGA, the sensor-assay potency score (higher = more potent) worked out at 0.471.

In turn, TAAAAGAATAAAACCAATCTGA gave a sensor-assay potency score (higher = more potent) of -0.367.

TTTTAATATTAGTACCATCTGC: the sensor-assay potency score (higher = more potent) was -0.715.

TTTAATATTAGTACCATCTGCC: the sensor-assay potency score (higher = more potent) was 0.311.

TTTTGGTGCAGAACATTTGATT yielded a sensor-assay potency score (higher = more potent) of -0.935. With TTGAATGTTTTAGAAGAGCGGC, the sensor-assay potency score (higher = more potent) was -0.634.

With TATGTGATAACAACAAGAGTGG, the sensor-assay potency score (higher = more potent) is -0.235. In the case of TTAATTCTTGAAGAGGTGCCAG, the sensor-assay potency score (higher = more potent) was -0.419. On to TTCATCATCAAGCTGATCTTGA, for which the sensor-assay potency score (higher = more potent) is 0.57.

A further assay addresses MOCS3. Described as above. As to conditions: shRNA.
Regarding TTTGCAAATCACATAAATGGGG, the sensor-assay potency score (higher = more potent) was -0.854. On the same count and under the same terms, to TTGGTCACTGTCTCCGCTGGGG belongs -0.474. The same measure, in the same setting: to TAGTCGGTGACAGAAACACGCT belongs -0.908; to TTTCTGTGAGTCATTTCCCAGT, -0.966.

The sequence TAGCGCAGAATCTCATCTCGGG gave a sensor-assay potency score (higher = more potent) of -0.0421. The same measure, in the same setting: in the case of TCAAAGAGCAACAAGCTGCCAC it was -0.221. Still for that read-out and setting: in the case of AACAAGTGTATCTTTGAGGTAT it was 0.286. The same measure, in the same setting: to TTAGAAAGCATTTTGACTGGGG belongs 0.772. Take TTGAGCTGCTGATAAGGACTGG: the sensor-assay potency score (higher = more potent) was -0.00969. On the same count and under the same terms, to TATTATGGCAATCCACATCTTT belongs -0.453. TTGCAAATCACATAAATGGGGA yielded a sensor-assay potency score (higher = more potent) of -0.379. Still for that read-out and setting: in the case of TTAAAGGGTCTAACTCTTGAGC it was -0.607.

For another assay, the target named is MOGAT1. The assay is described as above. Conditions: shRNA.
TAGGACACACTTTTCTTGGAAA yielded a sensor-assay potency score (higher = more potent) of -0.902. The same measure, in the same setting: to TTTCTTGGAAACTGAAACCAGC belongs -0.444. The same measure, in the same setting: in the case of TATAGGTCTGATGTAACTCCTC it was -0.267; in that of TTGTACTGAAAAACTCCCCTGG, 0.595. The same measure, in the same setting: to TTCTGAACAGTTCTAATCCATG belongs -1.47. For the sequence TTCTAATCCATGATCCTTCAGG, the sensor-assay potency score (higher = more potent) was -0.32. Same read-out and setting: to TTACCATGTAGGACACACTTTT belongs -0.495; to TAACTCCTCAATCTGCTCCTGG, -0.332; to TTGATCCAGCTGGATCTCCTGC, -0.998. In turn, TATAGTTGTGACTTGGATCCAA yielded a sensor-assay potency score (higher = more potent) of 0.757. Still for that read-out and setting: in the case of ATGAATTGGAAAATAGTCCTTA it was 0.9; in that of TTTAACAAATCCTTTCCGCTGG, -0.0523.

The target of another assay is MON2. The assay is described as above. Conditions: shRNA.
Regarding TATTTGACCAACAAATTCCTTA, the sensor-assay potency score (higher = more potent) was -0.301.

TTCTTCAAGACTATTCTCCATT: the sensor-assay potency score (higher = more potent) was -0.51. Still for that read-out and setting: in the case of TTGAATAGAGAGATTATCTGGA it was 0.727; in that of AACATCTACAACTATTTGCAGG, -1.11. Still for that read-out and setting: in the case of TAGTGTTGAAGATCCTTGCTAC it was 0.514; in that of TTGTTCTATAATATCTCTGTGT, -0.519. Consider AAAAACAACAGTAACAACTTGT, for which the sensor-assay potency score (higher = more potent) came out at 0.77.

The record behind these values is the OligoGym collection.
Further: reference of the scale not given here.
